# In the supplement of paper PMC8728848:
# About 410 targets per protein were measured; listed, in parts, are those with the strongest signals and a random draw of the rest.
# Key:
# Assay in all cases: glycan array binding signal (z-score within array); higher = stronger binding
# Settings in all cases: glycan notation: IUPAC condensed, linker removed
# [1] = test system: Gal(b1-4)GlcNAc(b1-2)[Gal(b1-4)GlcNAc(b1-6)]Man(a1-6)[Gal(b1-4)GlcNAc(b1-2)Man(a1-3)]Man(b1-4)GlcNAc(b1-4)GlcNAc
# Method in brief: (§1)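 Glycan array binding is given as a within-array Z-score, which can be read as non-binding when negative. The arrays, 3228 of them, came from the Consortium for Functional Glycomics database and were retained only where the protein sequence was available. Z-scores were averaged across arrays of the same protein sequence at different concentrations or buffers and across linkers.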
# [2] = test system: Gal(b1-4)GlcNAc(b1-2)[Gal(b1-4)GlcNAc(b1-6)]Man(a1-6)[GlcNAc(b1-4)][Gal(b1-4)GlcNAc(b1-2)[Gal(b1-4)GlcNAc(b1-4)]Man(a1-3)]Man(b1-4)GlcNAc(b1-4)[Fuc(a1-6)]GlcNAc
# Method in brief: as §1
# [3] = test system: Gal(b1-4)GlcNAc(b1-3)Gal(b1-4)GlcNAc(b1-2)Man(a1-3)[Gal(b1-4)GlcNAc(b1-3)Gal(b1-4)GlcNAc(b1-2)Man(a1-6)]Man(b1-4)GlcNAc(b1-4)GlcNAc
# Method in brief: as §1
# [4] = test system: Gal(b1-4)GlcNAc(b1-3)Gal(b1-4)GlcNAc(b1-2)[Gal(b1-4)GlcNAc(b1-3)Gal(b1-4)GlcNAc(b1-6)]Man(a1-6)[Gal(b1-4)GlcNAc(b1-3)Gal(b1-4)GlcNAc(b1-2)Man(a1-3)]Man(b1-4)GlcNAc(b1-4)GlcNAc
# Method in brief: as §1
# [5] = test system: Gal(b1-4)GlcNAc(b1-3)Gal(b1-4)GlcNAc(b1-3)Gal(b1-4)GlcNAc(b1-2)Man(a1-3)[Gal(b1-4)GlcNAc(b1-3)Gal(b1-4)GlcNAc(b1-3)Gal(b1-4)GlcNAc(b1-2)Man(a1-6)]Man(b1-4)GlcNAc(b1-4)GlcNAc
# Method in brief: as §1
# [6] = test system: Gal(b1-4)GlcNAc(b1-3)Gal(b1-4)GlcNAc(b1-3)Gal(b1-4)GlcNAc(b1-2)Man(a1-3)[Gal(b1-4)GlcNAc(b1-3)Gal(b1-4)GlcNAc(b1-3)Gal(b1-4)GlcNAc(b1-2)Man(a1-6)]Man(b1-4)GlcNAc(b1-4)[Fuc(a1-6)]GlcNAc
# Method in brief: as §1
# [7] = test system: Gal(b1-4)GlcNAc(b1-3)Gal(b1-4)GlcNAc(b1-3)Gal(b1-4)GlcNAc(b1-3)Gal(b1-4)GlcNAc(b1-2)Man(a1-3)[Gal(b1-4)GlcNAc(b1-3)Gal(b1-4)GlcNAc(b1-3)Gal(b1-4)GlcNAc(b1-3)Gal(b1-4)GlcNAc(b1-2)Man(a1-6)]Man(b1-4)GlcNAc(b1-4)[Fuc(a1-6)]GlcNAc
# Method in brief: as §1
# [8] = test system: Gal(b1-4)GlcNAc(b1-2)[Gal(b1-4)GlcNAc(b1-6)]Man(a1-6)[Gal(b1-4)GlcNAc(b1-2)Man(a1-3)]Man(b1-4)GlcNAc(b1-4)[Fuc(a1-6)]GlcNAc
# Method in brief: as §1
# [9] = test system: Gal(b1-4)GlcNAc(b1-3)Gal(b1-4)GlcNAc(b1-3)Gal(b1-4)GlcNAc(b1-2)[Gal(b1-4)GlcNAc(b1-3)Gal(b1-4)GlcNAc(b1-3)Gal(b1-4)GlcNAc(b1-6)]Man(a1-6)[Gal(b1-4)GlcNAc(b1-3)Gal(b1-4)GlcNAc(b1-3)Gal(b1-4)GlcNAc(b1-2)Man(a1-3)]Man(b1-4)GlcNAc(b1-4)[Fuc(a1-6)]GlcNAc
# Method in brief: as §1
# [10] = test system: Gal(b1-4)GlcNAc(b1-3)Gal(b1-4)GlcNAc(b1-3)Gal(b1-4)GlcNAc(b1-3)Gal(b1-4)GlcNAc(b1-2)[Gal(b1-4)GlcNAc(b1-3)Gal(b1-4)GlcNAc(b1-3)Gal(b1-4)GlcNAc(b1-3)Gal(b1-4)GlcNAc(b1-6)]Man(a1-6)[Gal(b1-4)GlcNAc(b1-3)Gal(b1-4)GlcNAc(b1-3)Gal(b1-4)GlcNAc(b1-3)Gal(b1-4)GlcNAc(b1-2)Man(a1-3)]Man(b1-4)GlcNAc(b1-4)[Fuc(a1-6)]GlcNAc
# Method in brief: as §1
substance,measurement,setting,value
AgI/IIC123-GFP (Streptococcus mutans),glycan array binding signal (z-score),[1],-0.449
same,glycan array binding signal (z-score),[2],-0.015
same,glycan array binding signal (z-score),[3],3.9
same,glycan array binding signal (z-score),[4],-0.185
LcI (Legionella pneumophila),glycan array binding signal (z-score),[1],0.017
same,glycan array binding signal (z-score),[5],0.132
same,glycan array binding signal (z-score),[6],-0.212
same,glycan array binding signal (z-score),[7],0.132
AgI/II Vhelical-GFP (Streptococcus mutans),glycan array binding signal (z-score),[8],-0.078
same,glycan array binding signal (z-score),[2],-0.092
same,glycan array binding signal (z-score),[9],0.214
Actinohivin (Actinomycete K97),glycan array binding signal (z-score),[9],0.097
same,glycan array binding signal (z-score),[10],-0.012
